Test results: the supplement of paper PMC12350171
Where a name gives a salt, the structure may show the parent alone. Values without a mark were called inactive.

What was measured:
Conditions in all cases: 20 µM
[1] = system: Salmonella enterica typhimurium; test: growth AUC normalised to DMSO control (fraction of control); higher = less growth inhibition, active = hit call of the paper
Outline: (§1)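 Pathogens were passaged twice under anaerobic conditions, then inoculated into pre-reduced mGAM plates at a starting OD578 of 0.01, with compound at 20 μM and 1% DMSO, and sealed with breathable membranes. For Haemophilus parainfluenzae, the medium was supplemented with hemin and NAD. OD578 was read every hour for 24 h in three biological replicates. Growth-curve AUC was calculated by the trapezoidal rule up to the exponential-to-stationary transition and normalised to DMSO controls on the same plate.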

Shigella flexneri = test: as above
Outline: as §1

Vibrio cholerae = test: as above
Outline: as §1

[2] = system: Yersinia pseudotuberculosis; test: as above
Outline: as §1

P. vulgatus RND KO = test: growth AUC normalised to DMSO control (median) (fraction of control); higher = less growth inhibition, active = hit call of the paper
Outline: (§2)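 For normalised area under the curve, growth curves were truncated at entry into stationary phase, integrated by the trapezoidal rule and divided against vehicle wells on the same plate. The curves came from strains passaged twice overnight without oxygen and then grown in mGAM in 96-well plates at a starting OD578 of 0.01. Each well held an approved-drug library compound at 20 μM with 1% DMSO, and OD578 was read hourly for 24 h in an anaerobic incubator. Values are medians of three biological replicates.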

P. vulgatus WT = test: as above
Outline: as §2

[3] = system: S. enterica typhimurium WT; test: as above
Outline: as §2

[4] = system: S. enterica typhimurium tolC KO; test: as above
Outline: as §2
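Wherever growth AUC normalised to DMSO control (median) is given: active when median AUC fell below 0.1.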

| SMILES | growth AUC normalised to DMSO control [1] | growth AUC normalised to DMSO control (Shigella flexneri) | growth AUC normalised to DMSO control (Vibrio cholerae) | growth AUC normalised to DMSO control [2] | growth AUC normalised to DMSO control (P. vulgatus RND KO) | growth AUC normalised to DMSO control (P. vulgatus WT) | growth AUC normalised to DMSO control [3] | growth AUC normalised to DMSO control [4] |
| --- | --- | --- | --- | --- | --- | --- | --- | --- |
| Fc1ccc([C@@H]2CCNC[C@H]2COc2ccc3c(c2)OCO3)cc1 [Paroxetine hydrochloride] | 0.995 | 1 | 0.94 | 0.991 | 0.997 | 1.02 | 0.998 | 0.982 |
| O=C1Cc2cc(CCN3CCN(c4nsc5ccccc45)CC3)c(Cl)cc2N1 [Ziprasidone  hydrochloride monohydrate] | 1.02 | 1.06 | 1.01 | 1 | 1.03 | 1.07 | 1.02 | 1 |
| CN(C)CCC=C1c2ccccc2CCc2ccccc21 [Amitryptiline hydrochloride] | 0.997 | 0.999 | 0.905 | 1.01 | 0.993 | 0.959 | 0.998 | 0.97 |
| CC[C@@H]1C(=O)OC[C@@H]1Cc1cncn1C [Pilocarpine nitrate] | 0.995 | 1 | 0.998 | 1.04 | 0.982 | 0.998 | 1 | 1 |
| COc1ccc([C@@H]2Sc3ccccc3N(CCN(C)C)C(=O)[C@@H]2OC(C)=O)cc1 [Diltiazem hydrochloride] | 0.998 | 0.969 | 1 | 1.01 | 0.99 | 1 | 0.995 | 0.973 |
| Clc1ccc2c(c1)CCc1cccnc1C2=C1CCNCC1 [Desloratadine] | 1.02 | 0.975 | 1 | 0.998 | 0.959 | 0.961 | 0.988 | 0.996 |
| CC[N+](C)(CC)CCC[n+]1c(-c2ccccc2)c2cc(N)ccc2c2ccc(N)cc21 [Propidium iodide] | 0.998 | 1.06 | 1.08 | 1.01 | 1.05 | 1.06 | 1.01 | 1 |
| CCn1cc(C(=O)O)c(=O)c2cc(F)c(N3CCNCC3)cc21 [Norfloxacin] | 0.00731 (active) | 0.0176 (active) | 0.0427 (active) | 0.0323 (active) | 0.922 | 0.865 | 0.00734 (active) | 0.0069 (active) |
| CO[C@@]1(NC(=O)Cc2cccs2)C(=O)N2C(C(=O)O)=C(COC(N)=O)CS[C@@H]21 [Cefoxitin sodium salt] | 0.00626 (active) | 0.0351 (active) | 0.307 (active) | 0.0451 (active) | 0.018 (active) | 0.0178 (active) | 0.00954 (active) | 0.0113 (active) |
| CCN(CC)CCNC(=O)c1cc(Cl)c(N)cc1OC [Metoclopramide monohydrochloride] | 0.994 | 0.978 | 0.989 | 0.993 | 0.977 | 0.971 | 1 | 1 |
| C[C@@H](c1ncncc1F)[C@](O)(Cn1cncn1)c1ccc(F)cc1F [Voriconazole] | 0.984 | 0.959 | 0.955 | 1 | 1.02 | 1.02 | 1 | 0.998 |
| CN(C)CCCN1c2ccccc2CCc2ccc(Cl)cc21 [Clomipramine hydrochloride] | 0.992 | 1 | 0.874 | 1.01 | 0.976 | 0.957 | 1.01 | 0.962 |
| CC(=O)OCC(=O)[C@@]12OC(C)(C)O[C@@H]1C[C@H]1[C@@H]3C[C@H](F)C4=CC(=O)C=C[C@]4(C)[C@@]3(F)[C@@H](O)C[C@@]12C [Fluocinonide] | 0.994 | 0.97 | 0.973 | 1.12 | 0.967 | 0.951 | 1.01 | 0.995 |
| CN(C)/N=N/c1[nH]cnc1C(N)=O [Dacarbazine] | 0.989 | 0.976 | 0.994 | 1 | 1.04 | 1.03 | 0.997 | 1 |
| Cc1c(NC(=O)c2cccnc2)c(=O)n(-c2ccccc2)n1C [Nifenazone] | 0.976 | 1 | 1.01 | 1.01 | 0.997 | 1 | 1.01 | 0.996 |
| CCOC(=O)[C@H](CCc1ccccc1)N[C@@H](C)C(=O)N1Cc2ccccc2C[C@H]1C(=O)O [Quinapril hydrochloride] | 0.986 | 0.967 | 0.988 | 1.01 | 0.995 | 0.982 | 0.982 | 0.996 |
| CCn1cc(C(=O)O)c(=O)c2cc(F)c(N3CCN(C)CC3)cc21 [Pefloxacin] | 0.00601 (active) | 0.0383 (active) | 0.0435 (active) | 0.0255 (active) | 1.01 | 0.799 | 0.00724 (active) | 0.00757 (active) |
| Cc1c(O)c(=O)n(-c2ccccc2)n1C [Antipyrine, 4-hydroxy] | 1.01 | 1.07 | 1.01 | 1.03 | 1.01 | 1.06 | 1.01 | 1 |
| CC(=O)N[C@@H](CC(=O)O)C(=O)N[C@@H](CCC(=O)O)C(=O)O [Spaglumic acid] | 1.03 | 1.01 | 1.02 | 1.02 | 1.01 | 1.04 | 1.01 | 1 |
| CN(C)CC/C=C1\c2ccccc2CSc2ccccc21 [Dosulepin hydrochloride] | 0.992 | 0.995 | 0.952 | 0.998 | 1.03 | 1.02 | 0.996 | 0.942 |
| CNC(=O)c1c(I)c(C(=O)NCC(=O)Nc2c(I)c(C(=O)O)c(I)c(C(=O)NCCO)c2I)c(I)c(N(C)C(C)=O)c1I [Ioxaglic acid] | 0.968 | 0.993 | 1.01 | 0.964 | 1.01 | 1 | 0.997 | 0.994 |
| CCSc1ccc2c(c1)N(CCCN1CCN(C)CC1)c1ccccc1S2 [Thiethylperazine maleate] | 1 | 1.02 | 0.983 | 0.99 | 1 | 1 | 0.996 | 0.91 |
| C[C@]12CC[C@@H]3c4ccc(O)cc4CC[C@H]3[C@@H]1CC[C@@H]2O [Estradiol-17 beta] | 1.02 | 1.01 | 0.992 | 1.01 | 0.941 | 0.941 | 1.02 | 0.997 |
| O=C(c1ccc(OCCN2CCCCC2)cc1)c1c(-c2ccc(O)cc2)sc2cc(O)ccc12 [Raloxifene hydrochloride] | 1.01 | 0.992 | 0.988 | 0.981 | 1.06 | 1.01 | 1.02 | 1.01 |
| C=CCc1ccccc1OCC(O)CNC(C)C (stereo unspecified) [Alprenolol hydrochloride] | 1.01 | 1.06 | 1.04 | 1.01 | 1.07 | 1.08 | 0.995 | 0.997 |
| CC(C)(Oc1ccc(CCNC(=O)c2ccc(Cl)cc2)cc1)C(=O)O [Bezafibrate] | 0.976 | 0.959 | 0.988 | 0.994 | 0.976 | 1 | 0.998 | 0.99 |
| CC(Cc1cccc(C(F)(F)F)c1)NCCOC(=O)c1ccccc1 (stereo unspecified) [Benfluorex] | 0.94 | 0.968 | 0.869 (active) | 1.01 | 0.956 | 0.975 | 0.986 | 0.98 |
